# Measurements as given in the supplement of paper PMC6555819.
# Legend:
# Assay in all cases: PBM binding z-score (relative to random genomic background probes); higher = stronger binding; sequences stand for … in GC…GCGATTGACAGCGTAGAATGAAGG
# [1] = test system: RARb homodimer (NR concentration 270 nM)
# Outline: (§1)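 Each nuclear receptor dimer, without ligand, was incubated for 1 h on custom Agilent 4×180K protein-binding microarrays. Binding was detected with antibodies against each partner (one per run), and scanned fluorescence was regression-normalized. The binding z-scores are referenced to random human genomic background probes.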
# [2] = test system: RARg:RXRa (NR concentration 270 nM, RXRa partner concentration 90 nM)
# Outline: as §1
# [3] = test system: RARg homodimer (NR concentration 270 nM)
# Outline: as §1
# [4] = test system: RXRa DBDmut IVT, anti-RXR (DBD mutation: RXRa K156A/R161A, NR concentration 90 nM)
# Outline: as §1
# [5] = test system: RXRa homodimer (NR concentration 180 nM)
# Outline: as §1
# [6] = test system: THRa:RXRa (NR concentration 90 nM, RXRa partner concentration 90 nM)
# Outline: as §1
# [7] = test system: THRa homodimer (NR concentration 90 nM)
# Outline: as §1
# [8] = test system: VDR homodimer (NR concentration 270 nM)
# Outline: as §1
sequence,measurement,setting,value
GCTGCTAGGTCAGCTTGGTCAGCTAACGGGTACG,PBM binding z-score,[1],2.8
same,PBM binding z-score,[2],2.8
same,PBM binding z-score,[3],3.88
same,PBM binding z-score,[4],0.514
same,PBM binding z-score,[5],1.1
same,PBM binding z-score,[6],1.73
same,PBM binding z-score,[7],0.547
same,PBM binding z-score,[8],-0.161
CCTACTGGGCCGAAGGTCATTGATTCCAATGCTC,PBM binding z-score,[1],3.08
same,PBM binding z-score,[2],2.93
same,PBM binding z-score,[3],2.53
same,PBM binding z-score,[4],0.398
same,PBM binding z-score,[5],3.01
same,PBM binding z-score,[6],1.99
same,PBM binding z-score,[7],0.19
same,PBM binding z-score,[8],1.46
ACAATTAGTTGAGACGAGGGCAACCGATAGGTTG,PBM binding z-score,[1],1.5
same,PBM binding z-score,[2],0.974
same,PBM binding z-score,[3],0.94
same,PBM binding z-score,[4],0.611
same,PBM binding z-score,[5],0.718
same,PBM binding z-score,[6],2.74
same,PBM binding z-score,[7],0.375
same,PBM binding z-score,[8],1.07
TCTAGTAGGCCAGAGGGTCACTCAAGAGGTACGG,PBM binding z-score,[1],2.95
same,PBM binding z-score,[2],2.83
same,PBM binding z-score,[3],2.16
same,PBM binding z-score,[4],0.571
same,PBM binding z-score,[5],2.75
same,PBM binding z-score,[6],1.74
same,PBM binding z-score,[7],0.0135
same,PBM binding z-score,[8],0.631
CATCAAAGTTCAAGGTAACGTAACAGAAAGCAGC,PBM binding z-score,[1],3.8
same,PBM binding z-score,[2],5.15
same,PBM binding z-score,[3],5.74
same,PBM binding z-score,[4],4.51
same,PBM binding z-score,[5],4.38
same,PBM binding z-score,[6],3.04
same,PBM binding z-score,[7],1.39
same,PBM binding z-score,[8],3.49
CTTACTGGGCCAAGGTCATTGATCAGTCAAAGCA,PBM binding z-score,[1],3.49
same,PBM binding z-score,[2],4
same,PBM binding z-score,[3],3.2
same,PBM binding z-score,[4],2.11
same,PBM binding z-score,[5],3.65
same,PBM binding z-score,[6],3.43
same,PBM binding z-score,[7],2.31
same,PBM binding z-score,[8],3.76
CCTACTGGGCCTTCAGGTCATTGATATCAACGTT,PBM binding z-score,[1],2.18
same,PBM binding z-score,[2],1.13
same,PBM binding z-score,[3],1.39
same,PBM binding z-score,[4],-0.0421
same,PBM binding z-score,[5],0.791
same,PBM binding z-score,[6],3.15
same,PBM binding z-score,[7],3.23
same,PBM binding z-score,[8],1.64
AGTCAAAGTTAATCTAGGTAACGTAAGATATGCT,PBM binding z-score,[1],-0.203
same,PBM binding z-score,[2],0.152
same,PBM binding z-score,[3],0.434
same,PBM binding z-score,[4],-0.168
same,PBM binding z-score,[5],0.0123
same,PBM binding z-score,[6],2.91
same,PBM binding z-score,[7],0.311
same,PBM binding z-score,[8],-0.189
AGTCAAAGTTCAGGACGAGGGAACGTAAAGCACG,PBM binding z-score,[1],2.88
same,PBM binding z-score,[2],4.2
same,PBM binding z-score,[3],4.74
same,PBM binding z-score,[4],3.07
same,PBM binding z-score,[5],2.87
same,PBM binding z-score,[6],2.44
same,PBM binding z-score,[7],0.19
same,PBM binding z-score,[8],1.74
ATATGTAGGTTAAGGGTCAATCAGGTTGGTTCGC,PBM binding z-score,[1],3.94
same,PBM binding z-score,[2],4.94
same,PBM binding z-score,[3],3.82
same,PBM binding z-score,[4],1.7
same,PBM binding z-score,[5],5.96
same,PBM binding z-score,[6],3.45
same,PBM binding z-score,[7],1.54
same,PBM binding z-score,[8],3.33
AGAATGAGATTATTAAGATCAGGGAATTGCGGTC,PBM binding z-score,[1],-0.433
same,PBM binding z-score,[2],-0.202
same,PBM binding z-score,[3],0.0706
same,PBM binding z-score,[4],-0.35
same,PBM binding z-score,[5],-0.434
same,PBM binding z-score,[6],-0.315
same,PBM binding z-score,[7],-0.66
same,PBM binding z-score,[8],-0.308
GCTTGTAGATCAAGGTTAACAAAGACTAAGCTAA,PBM binding z-score,[1],0.609
same,PBM binding z-score,[2],0.795
same,PBM binding z-score,[3],0.37
same,PBM binding z-score,[4],0.051
same,PBM binding z-score,[5],1.05
same,PBM binding z-score,[6],1.49
same,PBM binding z-score,[7],-0.000318
same,PBM binding z-score,[8],-0.118
TCTCTTAGTTGATTAGGGCAACCGAAACAGCGGA,PBM binding z-score,[1],0.99
same,PBM binding z-score,[2],0.874
same,PBM binding z-score,[3],0.649
same,PBM binding z-score,[4],1.47
same,PBM binding z-score,[5],0.82
same,PBM binding z-score,[6],0.934
same,PBM binding z-score,[7],0.61
same,PBM binding z-score,[8],0.608
ATATATAGGTTAGCTGGGGTCATTCAGACTAGGC,PBM binding z-score,[1],3.92
same,PBM binding z-score,[2],4.47
same,PBM binding z-score,[3],3.4
same,PBM binding z-score,[4],2.09
same,PBM binding z-score,[5],5.55
same,PBM binding z-score,[6],5.15
same,PBM binding z-score,[7],3.63
same,PBM binding z-score,[8],5.64
CCTTACGCGTCAAGGTTATAGCACGGGTGGTACG,PBM binding z-score,[1],0.818
same,PBM binding z-score,[2],0.576
same,PBM binding z-score,[3],0.348
same,PBM binding z-score,[4],0.122
same,PBM binding z-score,[5],1.06
same,PBM binding z-score,[6],1.5
same,PBM binding z-score,[7],0.517
same,PBM binding z-score,[8],0.299
TCAGCCAGGTGAAGGTAACTCAGGTACGCAGTCG,PBM binding z-score,[1],0.236
same,PBM binding z-score,[2],0.119
same,PBM binding z-score,[3],-0.0268
same,PBM binding z-score,[4],0.397
same,PBM binding z-score,[5],0.607
same,PBM binding z-score,[6],1.8
same,PBM binding z-score,[7],0.391
same,PBM binding z-score,[8],-0.347
ATCTCTAGGTATAGTTCAGTGAAAGATCGATAGA,PBM binding z-score,[1],1.4
same,PBM binding z-score,[2],0.857
same,PBM binding z-score,[3],1
same,PBM binding z-score,[4],0.996
same,PBM binding z-score,[5],0.686
same,PBM binding z-score,[6],0.473
same,PBM binding z-score,[7],0.453
same,PBM binding z-score,[8],1.12
TCTTGTAAATCAAGCAGGTTAAGAAAGCCTGAGT,PBM binding z-score,[1],0.102
same,PBM binding z-score,[2],0.0304
same,PBM binding z-score,[3],-0.176
same,PBM binding z-score,[4],0.73
same,PBM binding z-score,[5],0.26
same,PBM binding z-score,[6],0.147
same,PBM binding z-score,[7],-0.571
same,PBM binding z-score,[8],-0.0324
CCTACTTGGCCATTCAGAGGTCATTGATCATATG,PBM binding z-score,[1],3.93
same,PBM binding z-score,[2],3.64
same,PBM binding z-score,[3],2.6
same,PBM binding z-score,[4],1.92
same,PBM binding z-score,[5],3.73
same,PBM binding z-score,[6],3.21
same,PBM binding z-score,[7],1.66
same,PBM binding z-score,[8],3.32
CGTCCAAGGTCAGCAGGTCAGTGATAGCGACGTG,PBM binding z-score,[1],5.02
same,PBM binding z-score,[2],6.25
same,PBM binding z-score,[3],7.22
same,PBM binding z-score,[4],2.59
same,PBM binding z-score,[5],5.26
same,PBM binding z-score,[6],3.84
same,PBM binding z-score,[7],2.31
same,PBM binding z-score,[8],1.75
CAAACTAGGTCAAGATCAAAGTCGGTTTGTGCCA,PBM binding z-score,[1],2.77
same,PBM binding z-score,[2],3.45
same,PBM binding z-score,[3],4.74
same,PBM binding z-score,[4],1.66
same,PBM binding z-score,[5],2.69
same,PBM binding z-score,[6],2.75
same,PBM binding z-score,[7],0.747
same,PBM binding z-score,[8],0.787
TCTAGTTGGTCAAAGGTCACACACTCGAAATGCG,PBM binding z-score,[1],5.02
same,PBM binding z-score,[2],7.09
same,PBM binding z-score,[3],6.36
same,PBM binding z-score,[4],2.05
same,PBM binding z-score,[5],7.71
same,PBM binding z-score,[6],4.06
same,PBM binding z-score,[7],1.95
same,PBM binding z-score,[8],2.94
CAAACTAGGTCAAAGGGCAAAGTCGAGCCAACCA,PBM binding z-score,[1],3.81
same,PBM binding z-score,[2],6.04
same,PBM binding z-score,[3],5.28
same,PBM binding z-score,[4],1.76
same,PBM binding z-score,[5],7.35
same,PBM binding z-score,[6],3.56
same,PBM binding z-score,[7],0.847
same,PBM binding z-score,[8],1.06
TCGAGTAGGTTAGTCGGGGTATTCAGCCAACATA,PBM binding z-score,[1],-0.161
same,PBM binding z-score,[2],-0.227
same,PBM binding z-score,[3],-0.435
same,PBM binding z-score,[4],0.0822
same,PBM binding z-score,[5],-0.0938
same,PBM binding z-score,[6],1.71
same,PBM binding z-score,[7],-0.175
same,PBM binding z-score,[8],-0.161
GAGACAGGGTCAAGGCCAGAGTACGCGTATTGAT,PBM binding z-score,[1],3.45
same,PBM binding z-score,[2],5.32
same,PBM binding z-score,[3],5.34
same,PBM binding z-score,[4],1.95
same,PBM binding z-score,[5],6.25
same,PBM binding z-score,[6],3.52
same,PBM binding z-score,[7],1.06
same,PBM binding z-score,[8],1.98
TGAATGAGGTTAAAGATCAGGAAACGTGGCGTCG,PBM binding z-score,[1],0.6
same,PBM binding z-score,[2],2.53
same,PBM binding z-score,[3],1.23
same,PBM binding z-score,[4],1.25
same,PBM binding z-score,[5],3.88
same,PBM binding z-score,[6],2.41
same,PBM binding z-score,[7],0.21
same,PBM binding z-score,[8],0.62
CAAACTAGTTCACGAAAGGTCAAAGTCGAATGAC,PBM binding z-score,[1],5.1
same,PBM binding z-score,[2],6.68
same,PBM binding z-score,[3],6.48
same,PBM binding z-score,[4],3.07
same,PBM binding z-score,[5],7.49
same,PBM binding z-score,[6],4.5
same,PBM binding z-score,[7],1.16
same,PBM binding z-score,[8],4.41
CGAACTAGGTCAAGGACTGTGAATCTCCGCACGC,PBM binding z-score,[1],2.85
same,PBM binding z-score,[2],3.76
same,PBM binding z-score,[3],4.41
same,PBM binding z-score,[4],1.33
same,PBM binding z-score,[5],2.35
same,PBM binding z-score,[6],2.52
same,PBM binding z-score,[7],1.03
same,PBM binding z-score,[8],0.0818
